Laboratory results as given in the OligoGym collection.

biological target: AACS; assay: pooled miR-30 sensor sort-seq; sequence = guide strand; conditions: shRNA

Compared with TTGATTCTGCAGTAGTCGCCAT, TTTCGATGTGTCCACAACCTCA is lower in sensor-assay potency score (higher = more potent): 0.104 for the first, -1.33 for the second.

Compared with TTTTCTGCATAGTTGAGCCGAC, TACAGATCCAGGGTCTCGGGGT is lower in sensor-assay potency score (higher = more potent): -0.296 for the first, -0.361 for the second.

Compared with TCTGTCATTCTCTTTGTGCCGC, TGATTCTGCAGTAGTCGCCATG is lower in sensor-assay potency score (higher = more potent): 0.211 for the first, -0.951 for the second.

First: TAGGCCTTTAACCACCTGCTGC
Second: TTACAGTGCACACGGGTGCGGC
The sensor-assay potency score (higher = more potent) of the first is lower: -1.19 for the first, -0.808 for the second.

Going from TTGGAATCTTTGAAAGGTCTAT to TTTGACGGCAACTTCCACTTTC, the sensor-assay potency score (higher = more potent) falls from 0.0735 to -0.286.

Compared with TTGAGGGTGCCGTCACTCCGGC, TAGCACAGGAGGATGTCACTGC is higher in sensor-assay potency score (higher = more potent): -1.01 for the first, 0.828 for the second.

biological target: AADACL2; assay: as above; conditions: shRNA

Going from TATCTCTTATCCTAAGACCTAG to TTCAGCATCATTCTGCACCTGT, the sensor-assay potency score (higher = more potent) rises from -0.412 to 0.443.

Going from TTGTAACATACATAAGTCCATC to TAAACAGATGTCTTGACTCCAG, the sensor-assay potency score (higher = more potent) rises from -1.14 to -0.578.

Compared with TTTTATTTCAGCATCATTCTGC, TTTTGTAAGAATTTTTTCCAAA is lower in sensor-assay potency score (higher = more potent): 0.839 for the first, -1.07 for the second.

Compared with TAACTGAGAATCATTGGCCAAC, TTTTTGGCAAGTACAATCGTAC is higher in sensor-assay potency score (higher = more potent): -1.39 for the first, -0.474 for the second.

First: TACAACAACAGCATCAAGCGTG
Second: TTGGCAAGTACAATCGTACTGG
The sensor-assay potency score (higher = more potent) of the first is lower: -0.148 for the first, 0.407 for the second.

Compared with TAACATACATAAGTCCATCATC, TAAATGTACAAGTTTTAGCGAT is higher in sensor-assay potency score (higher = more potent): -1.34 for the first, -0.754 for the second.

biological target: AADACL3; assay: as above; conditions: shRNA

Compared with TTCATGATGACCTCTTGCCAGG, TTTCATGATGACCTCTTGCCAG is higher in sensor-assay potency score (higher = more potent): -1.37 for the first, -1.07 for the second.

Compared with TTATGCTTAGGTAACTTGCGGT, TTGTTGACAAACCACTGCGGCT is lower in sensor-assay potency score (higher = more potent): 0.0464 for the first, -1.56 for the second.

First: TATGTCATCTTCTGCAATCAGG
Second: TTTTCTTGTACAACAGTGAATT
The sensor-assay potency score (higher = more potent) of the first is higher: -1.03 for the first, -1.64 for the second.

Compared with TACAACAGTGAATTGTCCCGGA, TAGCAGATGAAACTCCAGGTGA is lower in sensor-assay potency score (higher = more potent): 0.727 for the first, -0.205 for the second.

Going from ATCCGTGACCACAACATCGGGA to TATGCTTAGGTAACTTGCGGTA, the sensor-assay potency score (higher = more potent) falls from 0.0942 to -0.306.

Going from TTACTTCCAAGTAAGCAGCTTC to TAGATCAGGATCTGAGCCCGGA, the sensor-assay potency score (higher = more potent) falls from 0.308 to 0.297.

biological target: AATK; assay: as above; conditions: shRNA

Compared with TTCACCGTCAGGTCAGCCGTGA, TTGCCTTCTGATCTCAGCGGAA is lower in sensor-assay potency score (higher = more potent): -0.0686 for the first, -0.981 for the second.

For TAGTTCTCGGTGTCATAGCCAC, the sensor-assay potency score (higher = more potent) was -0.895.
